# Compound activity from PubChem.
# CYP2C19 activ – cytochrome P450 2C19 (human) activation | P33261 | activation factor at 5 µM | 96,000 tested, under 10 active | recombinant CYP2C19, luciferin-H EGE luminescence; hits give high values; 0 = fully inhibited enzyme, 1 = untreated enzyme | AID 1025;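 active = activation factor of at least 2 at 5 µM in the primary screen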;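 note: 0 = wells with 2.5 mM tranylcypromine and 1 = vehicle-only wells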
# Measles CPE – protection of cells from measles virus. Measles virus-infected cells, CPE protection, absorbance. protection (pct of control), % at 4 µM. 1.5% of 140,000 active; in the data active = protection mostly above about 24%, no sharp cut-off; inactive = mostly below about 26%
# CYP2C19 inh – blocks human cytochrome P450 2C19; P33261; CYP2C19 Supersomes, luciferin-H EGE luminescence, 30 min; inhibition, % at 5 µM; 21% of 96,000 active; AID 778;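 active = CYP2C19 inhibition above a set limit at 5 µM in the primary screen, cut at about 50% in these data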;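 note: plate controls were negative control wells for no effect and 2.5 mM tranylcypromine positive control for full effect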
# CYP2C9 inh – human CYP2C9 inhibition | inhibition, % at 5 µM | 20% of 96,000 active | P11712 | CYP2C9 Supersomes, luciferin-H conversion, luminescence;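 active = blocking of liver enzyme CYP2C9 beyond about 50% at 5 µM, limit read from the data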
# Target sequence (P11712 whole entry, looked up): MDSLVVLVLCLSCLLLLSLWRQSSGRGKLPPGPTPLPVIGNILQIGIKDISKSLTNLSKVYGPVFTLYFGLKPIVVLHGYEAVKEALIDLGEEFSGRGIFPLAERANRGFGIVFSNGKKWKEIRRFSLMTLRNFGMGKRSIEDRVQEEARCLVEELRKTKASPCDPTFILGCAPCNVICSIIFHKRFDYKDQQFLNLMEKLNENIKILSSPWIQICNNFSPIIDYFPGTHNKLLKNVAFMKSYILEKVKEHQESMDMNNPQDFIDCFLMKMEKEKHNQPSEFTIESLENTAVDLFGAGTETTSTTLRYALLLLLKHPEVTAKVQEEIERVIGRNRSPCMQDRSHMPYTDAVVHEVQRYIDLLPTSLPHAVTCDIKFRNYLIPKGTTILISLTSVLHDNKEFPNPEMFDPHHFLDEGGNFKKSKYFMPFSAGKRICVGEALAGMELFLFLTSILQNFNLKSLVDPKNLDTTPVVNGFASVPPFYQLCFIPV
# CYP2C9 act – increases human cytochrome P450 2C9 activity | P11712 | recombinant CYP2C9, luciferin-H conversion, luminescence; hits give high values; factor 1 = untreated enzyme, 0 = blocked | activation factor at 5 µM | 1.4% of 96,000 active | AID 1024;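 active = activation factor of 2 or more for CYP2C9 at a 5 µM dose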;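 note: 0 = sulfaphenazole-blocked wells and 1 = vehicle-only wells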
# Numbers without * were called inactive; . = no result given. Hits are enriched below; roughly 22% of the tested compounds scored in any of these assays.
SMILES,CYP2C19 activ,Measles CPE,CYP2C19 inh,CYP2C9 inh,CYP2C9 act
Cc1ccc(NC(=O)CC2COc3ccccc3O2)cc1 (centres undefined),0.3,14,69*,29,0.7
CCCS(=O)(=O)c1nnnn1-c1cccc(OC)c1,0.6,6,37,-12,1.1
CCCCOC(=O)Nc1nnc(COc2ccccc2)s1,0.6,5,39,38,0.6
Cc1ccc(N(CC(=O)NCc2ccco2)S(=O)(=O)c2ccccc2)cc1,0.1,3,94*,92*,0.1
COc1ccc(C(=O)NC(=S)NC2CCSC2=O)cc1 (centres undefined),.,4,.,.,.
C(=N\N1CCN(C2c3ccccc3-c3ccccc32)CC1)/c1cccnc1,0.2,9,84*,91*,0.1
COc1ccc(-n2c(CCc3ccccc3)nnc2SCC(=O)c2ccccc2)cc1,.,14,.,.,.
COc1ccc(Cn2c(N)c(C#N)c3nc4ccccc4nc32)cc1OC,0.1,14,90*,67*,0.3
NCCc1nnc(SCc2ccccc2F)o1,0.6,21,44,29,0.7
Cc1ccc(NCCC(=O)c2cccs2)cc1Cl,1,13,-2,-3,1
CC(=O)Nc1ccc(S(=O)(=O)N(C)S(=O)(=O)c2ccc(F)cc2)cc1,0.5,11,52*,24,0.8
CCOc1ccccc1N1CCN(S(=O)(=O)CC)CC1,0.7,33,35,24,0.8
CCN(CC)CCOc1ncnc2c1oc1ccccc12,0.3,5,66*,43,0.6
COc1cccc(NC(=O)CSc2nc3n[nH]c(C)c3c(=N)n2-c2cccc(OC)c2)c1,0.1,3,88*,80*,0.2
CCOC(=O)C1CCN(CC(=O)Nc2c(C(=O)OC)[nH]c3ccccc23)CC1,0.3,11,73*,-47,1.5
COc1ccc(CNC(=O)Nc2ccc(OC)cc2)cc1,0.4,7,59*,-9,1.1
CCOC(=O)c1c(C)[nH]c(C(=O)CSc2nnc(Nc3ccccc3F)s2)c1C,.,7,.,.,.
CCCC(=O)Nc1c(C)n[nH]c1C,0.8,5,23,62*,0.4
CCOC(=O)CSc1ncnc2c(C(=O)OCC)c3n(c12)CCC3,.,18,.,.,.
O=C(c1ccc(CS(=O)(=O)c2cccc(C(F)(F)F)c2)o1)N1CCN(c2ccccn2)CC1,0.5,.,54*,60*,0.4
Cc1cc(NC(=O)CSc2nc(C(C)C)nc3sc4c(c23)CCCC4)no1,0.2,7,80*,76*,0.2
COc1ccc(CCCc2nnc(SCC(=O)Nc3ccc(C)c(C)c3)o2)cc1,0.7,16,26,10,0.9
CC(C)c1nc(N2CCOCC2)c(C#N)c2c1CCCC2,0.2,16,80*,42,0.6
C=CCOC(=O)c1[nH]c2c(c1C)C(=O)CC(c1cc(OC)c(OC)c(OC)c1)C2 (centres undefined),0.4,3,61*,87*,0.1
COc1ccc(S(=O)(=O)n2ccc(C)n2)cc1C,0.5,13,50*,-135,2.4*
SMILES,CYP2C19 activ,Measles CPE,CYP2C19 inh,CYP2C9 inh,CYP2C9 act
Cc1cccc(C)c1NC(=O)CSc1nnc(-c2ccncc2)n1Cc1ccco1,0.3,8,73*,67*,0.3
O=C(CSc1cn(CCNC(=O)c2cccs2)c2ccccc12)NC1CCCCC1,0.4,7,59*,92*,0.1
O=C(/C=C/c1ccccc1)Nc1cc(S(=O)(=O)N2CCOCC2)ccc1N1CCCC1,.,15,.,.,.
CCOC(=O)N1CCN(C(=O)CN(c2cc(C(F)(F)F)ccc2Cl)S(C)(=O)=O)CC1,0.5,8,54*,39,0.6
O=C(C1CCC1)N1CCN(Cc2ccccc2)CC1,0.1,18,93*,32,0.7
O=C(C1CCCCC1)N1CCCC(c2nc3c(nnn3Cc3ccccc3)c(=O)[nH]2)C1 (centres undefined),0.8,5,20,35,0.6
COc1cc(CNC2CCCC2)cc(Cl)c1OCc1ccc(F)cc1,0,2,95*,31,0.7
COC(=O)COc1ccc2c(-c3ccc(OC)cc3)cc(=O)oc2c1,0.5,14,52*,30,0.7
O=C(CSc1nnc(-c2ccco2)n1Cc1ccccc1)OC1CCCCC1,0.8,2,21,-6,1.1
NS(=O)(=O)c1ccc(NC(=O)N2c3ccccc3Sc3ccccc32)cc1,1.1,15,-12,-7,1.1
CN(C)c1ccc(C(=S)NCc2ccco2)cc1,0.1,5,88*,37,0.6
NS(=O)(=O)c1ccc(CCNc2ncnc3c2c(-c2ccccc2)cn3-c2ccc(F)cc2)cc1,0.8,17,23,57*,0.4
CCCS/C(N)=N/N=C/c1ccccc1O,0.2,3,79*,59*,0.4
COc1ccc(N2C(=O)C(Cl)=C(N3CCCC(C)C3)C2=O)cc1 (centres undefined),0.2,10,84*,85*,0.2
CCc1sc(NC(=O)COC)nc1-c1ccccc1,0.2,28*,75*,57*,0.4
CCC(C)NC(=O)CSc1nc2ccccc2c(=O)n1CCCC(=O)NCC1CCCO1 (centres undefined),0.9,9,8,43,0.6
O=C(Cc1ccc2c(c1)OCCO2)c1c(O)cc(O)cc1O,0.1,19,94*,96*,0
Cc1ccc(N2C(=O)c3ccccc3NC2C(C)Cc2ccc3c(c2)OCO3)cc1 (centres undefined),.,4,.,.,.
COc1ccc(N(CC(=O)N2CCc3ccccc3C2)S(C)(=O)=O)cc1,0.8,20,18,1,1
CCN(Cc1nc2ccccc2c(=O)[nH]1)Cc1nc2cc(OC)c(OC)cc2c(=O)[nH]1,0.8,8,16,10,0.9
CCc1ccc2c(c1)C(c1ccc([N+](=O)[O-])cc1)=NNC(c1ccc(F)cc1)=N2,1.2,12,-17,-2,1
CCC(C)(C)n1nnnc1C(c1ccc(C)cc1)N1CCN(Cc2ccc3c(c2)OCO3)CC1 (centres undefined),.,7,.,.,.
Cc1ccc(NS(=O)(=O)c2cccc(C(=O)O)c2)c(C)c1,1,13,0,11,0.9
CCOC(=O)C(CCCOc1ccc(C)cc1)C(=O)OCC,0.7,15,35,29,0.7
CCOc1cc(C(=O)NCCCn2ccnc2)cc(OCC)c1OCC,.,7,.,.,.
SMILES,CYP2C19 activ,Measles CPE,CYP2C19 inh,CYP2C9 inh,CYP2C9 act
O=C(NCCCO)c1nnc(Cc2c(F)cccc2Cl)o1,1.2,3,-18,5,0.9
Cc1cccc(S(=O)(=O)NC(Cc2c[nH]c3ccccc23)C(=O)O)c1 (centres undefined),.,22,.,.,.
CCOC(=O)c1c(CC(C)C)csc1NC(C)=O,0.6,16,44,62*,0.4
O=C(NCc1ccccc1)c1csc2c1CCCCC2,0.6,13,35,-304,4*
O/N=C(\c1ccc(Cl)cc1Cl)c1ncc(C(F)(F)F)cc1Cl,0.1,3,93*,74*,0.3
N=c1sccn1CC(=O)Nc1ccccc1-c1ccccc1,1.1,0,-14,-22,1.2
O=C(NCc1ccccc1)C(c1ccc(F)cc1)N(Cc1ccco1)C(=O)c1ccccn1 (centres undefined),0.4,5,62*,23,0.8
CCn1c(SCC(=O)Nc2cc(C)on2)nc2sc3c(c2c1=O)CCCC3,.,14,.,.,.
CCOC(=O)c1sc(NC(=O)CSc2nc(C)cc(C)c2C#N)c(C#N)c1C,1.1,20,-11,12,0.9
